Values joined by “and” are separate entries in the source; they are usually repeats but may differ in a detail not shown here. Equal entries are not always repeated. The campaign covered roughly 5,500 compounds. About 2,000 (36%) were called active. Another 18% or so got no clear call; they are omitted. Rule as the data show it: active = normalized growth mostly below about 0.91 (no sharp cut-off); inconclusive = no clear call, values can overlap the other calls; inactive = mostly above about 0.92. Some of the results follow.
Assay: chemical genetic growth profiling, strain panel (AID 1159580);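 also: tested at 20 µM; growth read once vehicle control cultures reached saturation at 30 °C; 1 = growth at the plate median or of vehicle wells; lower values mean less growth of the strain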
Details: growth OD

Measured: normalized growth

COc1ccc(Cl)cc1C(=O)NCCc1ccc(S(=O)(=O)NC(=O)NC2CCCCC2)cc1
inactive: S. cerevisiae deletion strains, locus YJR075W, strain HOC1, active compounds read low 0.98 and 0.984 | S. cerevisiae deletion strains, locus YKL009W, strain mrt4, active compounds read low 1.02 | S. cerevisiae deletion strains, locus YKL068W, active compounds read low 1.04 | S. cerevisiae deletion strains, locus YKL085W, strain MDH1 (second series), active compounds read low 0.977 | S. cerevisiae deletion strains, locus YKL085W, strain MDH1, active compounds read low 0.977 | S. cerevisiae deletion strains, locus YKL160W, strain elf1, active compounds read low 1.01 | S. cerevisiae deletion strains, locus YKL190W, strain CNB1, active compounds read low 0.945 | S. cerevisiae deletion strains, locus YKR001C, strain vps1, active compounds read low 0.997 | S. cerevisiae deletion strains, locus YKR026C, strain gcn3, active compounds read low 0.989 | S. cerevisiae deletion strains, locus YKR091W, strain srl3, active compounds read low 0.993 | S. cerevisiae deletion strains, locus YLL001W, strain dnm1, active compounds read low 1.01 | S. cerevisiae deletion strains, locus YLL026W, active compounds read low 0.995 | S. cerevisiae deletion strains, locus YLL041C, strain sdh2, active compounds read low 1 | S. cerevisiae deletion strains, locus YLR027C, strain aat2, active compounds read low 1.01 | S. cerevisiae deletion strains, locus YLR039C, strain RIC1, active compounds read low 0.963 | S. cerevisiae deletion strains, locus YLR058C, strain SHM2, active compounds read low 0.972 | S. cerevisiae deletion strains, locus YLR102C, strain apc9, active compounds read low 0.989 | S. cerevisiae deletion strains, locus YLR113W, strain HOG1, active compounds read low 1.01 | S. cerevisiae deletion strains, locus YLR221C, strain rsa3, active compounds read low 1 | S. cerevisiae deletion strains, locus YLR258W, strain gsy2, active compounds read low 0.982 | S. cerevisiae deletion strains, locus YLR262C, strain YPT6 (second series), active compounds read low 0.999 | S. cerevisiae deletion strains, locus YLR262C, strain YPT6, active compounds read low 0.915 | S. cerevisiae deletion strains, locus YLR268W, strain sec22, active compounds read low 0.966 | S. cerevisiae deletion strains, locus YLR320W, strain mms22, active compounds read low 1 | S. cerevisiae deletion strains, locus YLR330W, strain CHS5, active compounds read low 0.994 | S. cerevisiae deletion strains, locus YLR342W, strain FKS1 (second series), active compounds read low 1.1 | S. cerevisiae deletion strains, locus YLR342W, strain FKS1, active compounds read low 1.01 | S. cerevisiae deletion strains, locus YLR357W, strain rsc2, active compounds read low 0.998 | S. cerevisiae deletion strains, locus YLR370C, strain arc18, active compounds read low 0.998 | S. cerevisiae deletion strains, locus YLR371W, strain rom2, active compounds read low 1.01 | S. cerevisiae deletion strains, locus YLR384C, strain iki3, active compounds read low 1 | S. cerevisiae deletion strains, locus YLR418C, strain cdc73, active compounds read low 0.944 | S. cerevisiae deletion strains, locus YML016C, strain PPZ1, active compounds read low 0.987 | S. cerevisiae deletion strains, locus YML032C, strain rad52, active compounds read low 1.02 | S. cerevisiae deletion strains, locus YML120C, strain ndi1, active compounds read low 1.02 | S. cerevisiae deletion strains, locus YML124C, strain tub3, active compounds read low 1 | S. cerevisiae deletion strains, locus YMR058W, strain fet3, active compounds read low 0.999 | S. cerevisiae deletion strains, locus YMR078C, strain ctf18, active compounds read low 0.998 | S. cerevisiae deletion strains, locus YMR125W, strain sto1, active compounds read low 0.992 | S. cerevisiae deletion strains, locus YMR129W, active compounds read low 1.01 | S. cerevisiae deletion strains, locus YMR205C, strain PFK2, active compounds read low 1 | S. cerevisiae deletion strains, locus YMR223W, strain ubp8, active compounds read low 1.05 | S. cerevisiae deletion strains, locus YMR231W, strain pep5, active compounds read low 1.01 | S. cerevisiae deletion strains, locus YMR263W, strain SAP30, active compounds read low 0.961 and 1 | S. cerevisiae deletion strains, locus YMR307W, strain GAS1, active compounds read low 1.06 and 0.976 | S. cerevisiae deletion strains, locus YNL067W, strain RPL9B, active compounds read low 0.951 | S. cerevisiae deletion strains, locus YNL071W, strain lat1, active compounds read low 1.01 | S. cerevisiae deletion strains, locus YNL128W, strain TEP1, active compounds read low 0.911 | S. cerevisiae deletion strains, locus YNL153C, strain GIM3, active compounds read low 0.943 and 1.04 | S. cerevisiae deletion strains, locus YNL175C, strain NOP13, active compounds read low 1 | S. cerevisiae deletion strains, locus YNL183C, strain NPR1, active compounds read low 0.947 | S. cerevisiae deletion strains, locus YNL197C, strain WHI3, active compounds read low 1.01 | S. cerevisiae deletion strains, locus YNL209W, strain ssb2, active compounds read low 1.01 | S. cerevisiae deletion strains, locus YNL224C, strain SQS1, active compounds read low 1.01 | S. cerevisiae deletion strains, locus YNL233W, strain BNI4, active compounds read low 0.978 | S. cerevisiae deletion strains, locus YNL248C, strain rpa49, active compounds read low 1.01 | S. cerevisiae deletion strains, locus YNL250W, strain rad50, active compounds read low 0.969 | S. cerevisiae deletion strains, locus YNL271C, strain bni1, active compounds read low 0.999 | S. cerevisiae deletion strains, locus YNL298W, strain CLA4, active compounds read low 0.987 | S. cerevisiae deletion strains, locus YNL307C, strain MCK1, active compounds read low 1.03 | S. cerevisiae deletion strains, locus YNL322C, strain KRE1 (second series), active compounds read low 0.999 | S. cerevisiae deletion strains, locus YNL322C, strain KRE1, active compounds read low 0.975 | S. cerevisiae deletion strains, locus YNR049C, strain mso1, active compounds read low 1 | S. cerevisiae deletion strains, locus YNR052C, strain pop2, active compounds read low 1 | S. cerevisiae deletion strains, locus YOL006C, strain TOP1, active compounds read low 0.875 | S. cerevisiae deletion strains, locus YOL012C, strain htz1 1.15 | S. cerevisiae deletion strains, locus YOL147C, strain pex11, active compounds read low 1 | S. cerevisiae deletion strains, locus YOR001W, strain rrp6, active compounds read low 1.01 | S. cerevisiae deletion strains, locus YOR061W, strain CKA2, active compounds read low 0.96 | S. cerevisiae deletion strains, locus YOR069W, strain VPS5, active compounds read low 1 | S. cerevisiae deletion strains, locus YOR070C, strain gyp1, active compounds read low 0.995 | S. cerevisiae deletion strains, locus YOR080W, strain dia2, active compounds read low 0.987 | S. cerevisiae deletion strains, locus YOR083W, strain WHI5 (second series), active compounds read low 1.07 | S. cerevisiae deletion strains, locus YOR083W, strain WHI5, active compounds read low 1.01 | S. cerevisiae deletion strains, locus YOR106W, strain vam3, active compounds read low 1.01 | S. cerevisiae deletion strains, locus YOR136W, strain idh2, active compounds read low 0.996 | S. cerevisiae deletion strains, locus YOR144C, strain elg1, active compounds read low 0.999 | S. cerevisiae deletion strains, locus YOR184W, strain ser1, active compounds read low 1.06 | S. cerevisiae deletion strains, locus YOR231W, strain MKK1, active compounds read low 0.994 | S. cerevisiae deletion strains, locus YOR265W, strain rbl2, active compounds read low 1 | S. cerevisiae deletion strains, locus YOR270C, strain vph1, active compounds read low 0.998 | S. cerevisiae deletion strains, locus YOR290C, strain snf2, active compounds read low 0.938 | S. cerevisiae deletion strains, locus YOR316C, strain cot1, active compounds read low 0.994 | S. cerevisiae deletion strains, locus YPL051W, strain arl3, active compounds read low 1.01 | S. cerevisiae deletion strains, locus YPL055C, strain LGE1, active compounds read low 0.877 | S. cerevisiae deletion strains, locus YPL078C, strain atp4, active compounds read low 1.01 | S. cerevisiae deletion strains, locus YPL106C, strain sse1, active compounds read low 1.02 | S. cerevisiae deletion strains, locus YPL240C, strain hsp82, active compounds read low 1 | S. cerevisiae deletion strains, locus YPL241C, strain CIN2, active compounds read low 0.972 and 1.01 | S. cerevisiae deletion strains, locus YPL256C, strain CLN2, active compounds read low 1.01 | S. cerevisiae deletion strains, locus YPR119W, strain clb2, active compounds read low 0.986 | S. cerevisiae deletion strains, locus YPR141C, strain kar3, active compounds read low 0.976 | S. cerevisiae deletion strains, locus YPR163C, strain tif3, active compounds read low 1 | S. cerevisiae deletion strains, locus YPR167C, strain met16, active compounds read low 0.993 | S. cerevisiae deletion strains, strain wtn01, active compounds read low 0.98 | S. cerevisiae strains, strain wild type, active compounds read low 0.97

— PubChem BioAssay AID1159580 (chemical genetic matrix, 2015)
